Measured values taken from the supplement of paper PMC7595190.
Values without a mark were called inactive.

Assays:
Assay in all cases: CellTox Green cytotoxicity fluorescence relative to DMSO vehicle (fold of vehicle RFU); higher = more cell death (loss of membrane integrity), active = 2 or more
[1] = system: CMK
Summary of the method: (§1)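 MV4-11, CMK and Kasumi-1 cells were seeded at 4.0 × 10^4 cells per well in 96-well black optical-bottom plates, with CellTox Green reagent added at seeding. Single compounds from the Selleckchem apoptosis library, diluted in DMSO, were added at final 0.01, 0.1 and 1 µM (vehicle 0.1% DMSO), then incubated at 37 °C, 5% CO2 and read at 24, 48 and 72 h (Ex 485 nm, Em 520 nm). Cytotoxicity, reflecting loss of membrane integrity, is fluorescence expressed as fold of the DMSO vehicle.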

[2] = system: Kasumi-1
Summary of the method: as §1

[3] = system: MV4-11
Summary of the method: as §1

SMILES | CellTox Green cytotoxicity fluorescence ([1]; 0.01 µM, 24 h) | CellTox Green cytotoxicity fluorescence ([1]; 0.01 µM, 48 h) | CellTox Green cytotoxicity fluorescence ([1]; 0.01 µM, 72 h) | CellTox Green cytotoxicity fluorescence ([1]; 0.1 µM, 24 h) | CellTox Green cytotoxicity fluorescence ([1]; 0.1 µM, 48 h) | CellTox Green cytotoxicity fluorescence ([1]; 0.1 µM, 72 h) | CellTox Green cytotoxicity fluorescence ([1]; 1 µM, 24 h) | CellTox Green cytotoxicity fluorescence ([1]; 1 µM, 48 h) | CellTox Green cytotoxicity fluorescence ([1]; 1 µM, 72 h) | CellTox Green cytotoxicity fluorescence ([2]; 0.01 µM, 24 h) | CellTox Green cytotoxicity fluorescence ([2]; 0.01 µM, 48 h) | CellTox Green cytotoxicity fluorescence ([2]; 0.01 µM, 72 h) | CellTox Green cytotoxicity fluorescence ([2]; 0.1 µM, 24 h) | CellTox Green cytotoxicity fluorescence ([2]; 0.1 µM, 48 h) | CellTox Green cytotoxicity fluorescence ([2]; 0.1 µM, 72 h) | CellTox Green cytotoxicity fluorescence ([2]; 1 µM, 24 h) | CellTox Green cytotoxicity fluorescence ([2]; 1 µM, 48 h) | CellTox Green cytotoxicity fluorescence ([2]; 1 µM, 72 h) | CellTox Green cytotoxicity fluorescence ([3]; 0.01 µM, 24 h) | CellTox Green cytotoxicity fluorescence ([3]; 0.01 µM, 48 h) | CellTox Green cytotoxicity fluorescence ([3]; 0.01 µM, 72 h) | CellTox Green cytotoxicity fluorescence ([3]; 0.1 µM, 24 h) | CellTox Green cytotoxicity fluorescence ([3]; 0.1 µM, 48 h) | CellTox Green cytotoxicity fluorescence ([3]; 0.1 µM, 72 h) | CellTox Green cytotoxicity fluorescence ([3]; 1 µM, 24 h) | CellTox Green cytotoxicity fluorescence ([3]; 1 µM, 48 h) | CellTox Green cytotoxicity fluorescence ([3]; 1 µM, 72 h)
CC(C)(C)C[C@@H]1N[C@@H](C(=O)N[C@H]2CC[C@H](O)CC2)[C@H](c2cccc(Cl)c2F)[C@]12C(=O)Nc1cc(Cl)ccc12 | 0.996 | 1.03 | 1.05 | 0.963 | 0.971 | 0.947 | 1.02 | 1.04 | 1.01 | 1 | 0.996 | 1.03 | 0.991 | 0.994 | 1 | 0.906 | 1.02 | 1.04 |  |  |  |  |  |  |  |  | 
O=C1C(=O)N(Cc2ccc(Cl)c(Cl)c2)c2ccccc21 [Apoptosis Activator 2] | 1.01 | 1.02 | 1.01 | 1.03 | 1.04 | 1.02 | 0.981 | 1.01 | 0.986 | 0.997 | 1 | 1.01 | 1 | 0.985 | 0.971 | 1.02 | 1.04 | 1.04 | 0.971 | 0.978 | 0.98 | 1.02 | 1.03 | 1.02 | 1.02 | 1.13 | 1.13
Cc1nc(Nc2ncc(C(=O)Nc3c(C)cccc3Cl)s2)cc(N2CCN(CCO)CC2)n1 [Dasatinib Monohydrate] | 1.01 | 1.02 | 1.07 | 1.02 | 1.04 | 0.987 | 1 | 1.05 | 1.09 | 1.03 | 1.09 | 1.13 | 1.02 | 1.15 | 1.23 | 0.928 | 1.13 | 1.24 |  |  |  |  |  |  |  |  | 
O=C(COc1ccc(Cl)cc1)NC1CCC(NC(=O)COc2ccc(Cl)cc2)CC1 (stereo not drawn) | 0.999 | 0.971 | 0.929 | 0.975 | 0.97 | 0.973 | 0.971 | 1.02 | 1.01 | 1.02 | 0.993 | 0.987 | 0.991 | 0.965 | 0.954 | 0.966 | 0.962 | 0.961 |  |  |  |  |  |  |  |  | 
c1ccc2c(CCNc3ccc(Nc4ccncc4)cc3)c[nH]c2c1 [Serdemetan] | 0.966 | 0.966 | 0.987 | 0.95 | 0.971 | 1.05 | 0.925 | 1.67 | 2.28 (active) | 0.983 | 0.933 | 0.904 | 0.969 | 0.964 | 0.955 | 1.01 | 1.45 | 1.77 | 0.97 | 0.948 | 0.953 | 0.929 | 0.918 | 0.946 | 1.21 | 3.08 (active) | 3.17 (active)
COc1cccc(-n2c(=O)[nH]c3cc(Cl)n(-c4ccc(-c5cccc(OC)c5O)cc4)c3c2=O)c1 | 0.99 | 0.943 | 1.27 | 0.996 | 0.985 | 0.962 | 0.95 | 0.915 | 0.832 | 0.97 | 0.973 | 1.13 | 0.99 | 0.989 | 0.991 | 0.947 | 0.91 | 0.877 | 0.975 | 0.924 |  | 0.975 | 0.966 | 0.959 | 1.01 | 1 | 1
CN[C@@H](C)C(=O)N[C@H](C(=O)N1CCC[C@H]1C(=O)Nc1snnc1-c1ccccc1)C1CCCCC1 | 0.986 | 0.984 | 0.983 | 1.01 | 1 | 1.02 | 1.01 | 1.02 | 0.959 | 0.983 | 0.949 | 0.94 | 1.01 | 1.03 | 1.07 | 0.988 | 1.04 | 1.1 |  |  |  |  |  |  |  |  | 
CCCCC(C=O)NC(=O)C(CC(C)C)NC(=O)C(CC(C)C)NC(C)=O (stereo not drawn) | 0.991 | 0.967 | 0.962 | 0.984 | 0.984 | 1.01 | 2.35 (active) | 3.65 (active) | 2.82 (active) | 1.01 | 0.993 | 0.999 | 1.01 | 1 | 1 | 1.03 | 1.11 | 1.16 |  |  |  |  |  |  |  |  | 
COc1cc(C(=O)N2CCC(N3CCN(C)CC3)CC2)ccc1Nc1ncc2c(n1)N(C)c1ccccc1C(=O)N2C | 0.941 | 0.923 | 0.891 | 0.97 | 0.967 | 0.941 | 1.16 | 1.89 | 1.71 | 1.05 | 1.01 | 1.01 | 0.99 | 0.983 | 1 | 1.03 | 1.33 | 1.61 | 1.02 | 1.01 | 1.02 | 1.02 | 1.03 | 1.08 | 1.02 | 1.29 | 1.62
Cn1cc(-c2ccc3c(c2)CCN3C(=O)Cc2cccc(C(F)(F)F)c2)c2c(N)ncnc21 | 0.971 | 0.966 | 0.935 | 0.981 | 0.987 | 0.978 | 0.972 | 1.01 | 0.913 | 1.07 | 1.03 | 1.02 | 1.01 | 1.05 | 1.07 | 0.955 | 1.02 | 1.08 |  |  |  |  |  |  |  |  | 
C=CC(=O)N1CC(=Cc2ccc([N+](=O)[O-])cc2)C(=O)C(=Cc2ccc([N+](=O)[O-])cc2)C1 | 0.921 | 0.908 | 0.929 | 1.13 | 1.16 | 1.07 | 2.14 (active) | 3.36 (active) | 2.48 (active) | 1.01 | 0.937 | 0.951 | 1.01 | 1.05 | 1.04 | 1.25 | 1.78 | 1.95 | 0.967 | 0.965 | 0.983 | 1.11 | 1.66 | 1.78 | 1.68 | 2.12 (active) | 1.92
C=CC(=O)N1CCC(Oc2cc3c(Nc4ccc(Cl)c(Cl)c4F)ncnc3cc2OC)CC1 [Poziotinib] | 1.02 | 1.01 | 1.02 | 1.03 | 1.02 | 1.02 | 0.999 | 1 | 0.915 | 0.992 | 0.982 | 0.982 | 1.03 | 1.02 | 1.02 | 0.994 | 1 | 1.04 | 0.975 | 0.986 | 0.988 | 1.02 | 1.02 | 1.03 | 1.01 | 1.03 | 1.09
CCOC(=O)c1[nH]c2cc(Cl)ccc2c1C(C(=O)NC(C)(C)C)N(C=O)Cc1ccc(Cl)cc1 (stereo not drawn) | 0.996 | 0.985 | 1 | 0.958 | 0.958 | 0.962 | 0.96 | 0.971 | 0.87 | 1.06 | 1.01 | 1 | 0.989 | 0.982 | 1 | 0.977 | 0.971 | 0.97 | 0.983 | 0.965 | 0.957 | 0.989 | 0.983 | 0.985 | 0.954 | 0.993 | 1.02
CCCCNc1ncc2c(-c3ccc(CN4CCN(C)CC4)cc3)cn([C@H]3CC[C@H](O)CC3)c2n1 | 0.987 | 0.978 | 1 | 1.07 | 1.31 | 1.32 | 1.13 | 1.75 | 1.98 | 1.06 | 1.01 | 1.02 | 1.05 | 1.18 | 1.32 | 1.1 | 1.62 | 1.93 | 1.03 | 1.16 | 1.28 | 1.04 | 1.47 | 2.1 (active) | 1.08 | 1.7 | 2.22 (active)
